# According to PubChem BioAssay (Tox21):
# Calls of active or inactive are those of the source. Calls follow the shape of the dose curve; as a rule, active = well fitted curve in the direction sought with a large enough effect in the repeat runs; inconclusive = weak or mixed curves; inactive = flat fitted curve, though single readings scatter.
# Assay: qHTS assay to test for compound auto fluorescence at 590 nm (red) in HEK293 cells (AID 720679)
# Conditions: red autofluorescence 540/590 nm; series mostly up to 91.3 µM
# Text: National Center for Advancing Translational Sciences [NCATS]
# NIH Chemical Genomics Center [NCGC]
# U.S. Environmental Protection Agency [EPA]
# National Institutes of Environmental Health Sciences [NIEHS]
# National Toxicology Program [NTP]
# U.S. Food and Drug Administration [FDA]
# Compound auto fluorescence often interferes with screening of the compound library against various biological targets and signaling pathways. Some of these compounds may have fluorophoric properties. Such properties may interfere with the assay outputs resulting in false positives and/or negatives. To decrease such complications and ensure the compound activities are relevant in terms of biological response, the Tox21 10K compound library was screened for auto fluorescence.
# From the fluorophores used as reporter signals in our screening assays, the auto fluorescence equivalencies of compounds against three fluorophores have been evaluated: Triamterene, Fluorescein and Rose Bengal sodium for blue, green and red fluorescence, respectively. The fluorescence intensities were measured using Excitation/Emission wavelengths at 405/460nm, 485/535nm and 540/590nm for blue, green and red labels, respectively. This assay includes the red fluorescence data.
# Tox21 Assay Protocol Summary:
# 2,000 HEK293 cells in 5 uL of culture medium containing 10% dialyzed FBS per well were dispensed into black wall/clear bottom 1536-well plates using a Multidrop Combi Dispenser (Thermo Scientific). The assay plates were incubated for 4-5 hr at 37C to allow cell attachment to the well bottom, followed by the transfer of 23 nL compound or DMSO vehicle by a pintool work station (Kalypsys, San Diego, CA). After the assay plates were incubated overnight at 37C and 5% CO2, fluorescence intensities in the assay plates were measured by an Envision (PerkinElmer, Shelton, CT) plate reader using three labels for measuring blue, green and red fluorescence at […] 460, 535 and 590nm respectively.
# % is scaled to controls: 0 for no effect and ±100 for the full control effect.
SMILES,outcome,"fluorescence, % of fluorescent control"
Cc1cc(O)c2c(O)c3c(O)cccc3cc2c1,inactive,
CC(=O)Nc1ccc(N)cc1,inactive,
CO/N=C1\CN(c2nc3c(cc2F)c(=O)c(C(=O)O)cn3C2CC2)CC1CN (stereo not given),inactive,
O=C(/C=C/c1ccccc1)OCCCc1ccccc1,inactive,
Cc1cnc(C)c(C)n1,inactive,
COC(=O)[C@@H]1CC2=CC(=O)CC[C@]2(C)[C@@]23O[C@@H]2C[C@@]2(C)[C@@H](CC[C@@]24CCC(=O)O4)[C@H]13,inactive,
CCCCN(CCCC)CCCOC(=O)c1ccc(N)cc1,,0.141% [at 18.6 µM] (inactive)
COc1ccccc1N=Nc1c(S(=O)(=O)O)cc2cc(S(=O)(=O)O)cc(NC(C)=O)c2c1O,inactive,
CC(=O)Oc1ccc(C(=C2CCCCC2)c2ccc(OC(C)=O)cc2)cc1,inactive,
C[N+](C)(C)CCOC(N)=O,inactive,
CCCCCCOC(=O)CCCCCCCC(=O)OCCCCCC,inactive,
CCc1cccc(N(C)C(N)=Nc2cccc3ccccc23)c1,inactive,
CC(C)CCCC(=O)O,inactive,
CCn1cc(C(=O)O)c(=O)c2cc(F)c(N3CCNCC3)nc21,,-0.616% [at 18.6 µM] (inactive)
CC(C)CCCCCOC(=O)CCCCC(=O)OCCCCCC(C)C,inactive,
ON(Cc1ccccc1)Cc1ccccc1,inactive,
NC(=O)N(O)[C@@H]1COc2cc(OCc3ccccc3)ccc21,inactive,
CC(=O)Nc1ccccc1C,inactive,
C[C@]12CCC(=O)C=C1C=C[C@@H]1[C@@H]2CC[C@@]2(C)[C@H]1CC[C@@]21CCC(=O)O1,inactive,
CCCCCC=CCC=CCCCCCCCC(=O)OCC,inactive,

SMILES,outcome,"fluorescence, % of fluorescent control"
Oc1ccc(Nc2ccccc2)cc1,inactive,
CC(C)c1nnc2ccc(-c3ocnc3-c3cc(F)ccc3F)cn12,inactive,
OC(CCCN1CCCCC1)(c1ccccc1)c1ccccc1,inactive,
CC(C)=CC=O,inactive,
O=C(O)c1cccc(O)c1,inactive,
Cc1oncc1C(=O)Nc1ccc(C(F)(F)F)cc1,inactive,
CCCCCCCCCCCC[N+](C)(C)CC(=O)[O-],inactive,
Cc1occc1C(=O)Nc1ccc(C(=O)N2CCC(F)(F)/C(=C\C(=O)N3CCC(N4CCCCC4)CC3)c3ccccc32)cc1,inactive,
CC(C)CCCCCCOC(=O)CCCCC(=O)OCCCCCCC(C)C,inactive,
CN1CCCN=C1/C=C/c1cccs1,inactive,
CCC(C(=O)OCCN(CC)CC)c1ccccc1 (stereo not given),inactive,
C[C@@H]1C[C@H]2[C@@H]3CCC4=CC(=O)C=C[C@]4(C)[C@@]3(F)[C@@H](O)C[C@]2(C)[C@H]1C(=O)CO,inactive,
O=C1NCCN1,inactive,
CC(=O)OCC(=O)[C@@]12OC(C)(C)O[C@@H]1C[C@H]1[C@@H]3C[C@H](F)C4=CC(=O)C=C[C@]4(C)[C@@]3(F)[C@@H](O)C[C@@]12C,,0.156% [at 18.6 µM] (inactive)
CC1CC(O)CC(C)(C)C1 (stereo not given),inactive,
CCCCN(CCCC)C(=S)SSC(=S)N(CCCC)CCCC,inactive,
CC1(C)C(=O)N(Br)C(=O)N1Cl,inactive,
O=C(O)Cc1ccc(-c2ccccc2)cc1,,-0.147% [at 18.6 µM] (inactive)
CCOC(=O)[C@@H](C)Oc1ccc(Oc2nc3ccc(Cl)cc3o2)cc1,inactive,
COc1cc2c(cc1OC)-c1cc(=Nc3c(C)cc(C)cc3C)n(C)c(=O)n1CC2,inactive,
